Measurements published in PubChem BioAssay (Tox21).
Values without a mark were called inactive. Inconclusive results are not listed. A call without a number means that no potency is given here. Activity calls are given as the source filed them. Unless noted, calls come from the whole dose curve; as a rule, active = well fitted curve in the direction sought with a large enough effect in the repeat runs; inconclusive = weak or mixed curves; inactive = no such curve, though single readings can be large; an effect the other way counts as inactive or inconclusive.

What was measured:
[1] = qHTS assay to identify small molecule antagonists of the TGF-beta/Smad signaling pathway - cell viability counter screen (AID 1346824); note: nearly all actives have a fitted effect of over 50% in size
Outline: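 SBE-bla HEK 293T cells, incubated overnight, then compound plus 0.25 ng/mL TGF-beta1 (stock added) for 5 hr at 37 C. Viability was read in the same wells by CellTiter-Glo luminescence after 30 min at room temperature.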

[2] = qHTS assay to identify small molecule agonists of the TGF-beta/Smad signaling pathway - cell viability counter screen (AID 1346829); note: top concentration of the series differs between compounds; nearly all actives have a fitted effect of over 45% in size
Outline: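 Cytotoxicity counter screen: CellTiter-Glo luminescence (30 min, room temperature) measured in the SBE-bla HEK 293T reporter wells after 5 hr compound treatment at 37 C and the 2 hr substrate step.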

[3] = Human pregnane X receptor (PXR) small molecule agonists, qHTS cell viability counter screen (AID 1346977); note: nearly all actives have a fitted effect of over 50% in size
Outline: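 After a 5hr pre-incubation, PXR-Luc HepG2 cells received compounds plus positive control in DMSO and were kept 24hr at 37C. Cell viability was quantified by fluorescence from CellTiter-Fluor added for the final hour.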

[4] = Caspase-3/7 induction in HepG2 cells by small molecules, qHTS assay (AID 1346978); note: nearly all actives have a fitted effect of over 15% in size
Outline: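 Wild-type HepG2 cells, 2,000/well, settled 5 hr at 37 C and 5% CO2, then compound-treated for 17 hr; caspase-3/7 activity read by luminescent Caspase-Glo 3/7 after 30 min at room temperature.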

[5] = Caspase-3/7 induction in CHO-K1 cells by small molecules, qHTS cell viability counter screen (AID 1346979); note: nearly all actives have a fitted effect of over 35% in size
Outline: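 Multiplexed with Caspase-Glo 3/7 in CHO-K1 cells, this counter screen added CellTiter-Fluor after 16hr of compound exposure and recorded fluorescence 1hr later.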

[6] = Caspase-3/7 induction in CHO-K1 cells by small molecules, qHTS assay (AID 1346980); note: nearly all actives have a fitted effect of over 15% in size
Outline: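 Wild-type CHO-K1 cells exposed to compounds for 17hr at 37 C, 5% CO2. Caspase-3/7 activity then measured by Caspase-Glo 3/7 luminescence after 30min at room temperature.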

[7] = Caspase-3/7 induction in HepG2 cells by small molecules, qHTS cell viability counter screen (AID 1346981); note: series mostly up to about 92 µM; nearly all actives have a fitted effect of over 30% in size
Outline: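 Fluorescence read-out of live-cell protease activity (CellTiter-Fluor) after 1 hr with reagent. This was measured in the same wells as the caspase-3/7 luminescence, on HepG2 cells exposed to DMSO-dissolved compounds for 16 hr at 37 C.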

[8] = target: Nuclear receptor subfamily 1 group I member 2 (Homo sapiens) (UniProt O75469); test: Human pregnane X receptor (PXR) small molecule agonists, qHTS assay (AID 1346982); note: nearly all actives have a fitted effect of over 35% in size
Outline: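 HepG2 PXR-Luc reporter line, 5% charcoal-stripped FBS; 5 hr pre-incubation, compound (DMSO) 24 hr at 37 C/5% CO2; ONE-Glo 30 min RT; luminescence read-out.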

[9] = target: Nuclear receptor subfamily 1 group I member 2 (Homo sapiens) (UniProt O75469); test: CYP3A4 induction through human pregnane X receptor (PXR) by small molecules, qHTS assay (AID 1346984); note: nearly all actives have a fitted effect of over 40% in size
Outline: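 HepG2-derived DPX-2 line carrying PXR plus a CYP3A4-promoter luciferase reporter; cells plated 5 hr, compound-exposed 24 hr at 37C. CYP3A4 activity probed with 3uM (final) Luciferin-IPA for 3hr, then luciferase read after One-Glo.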

[10] = target: Nuclear receptor subfamily 1 group I member 2 (Homo sapiens) (UniProt O75469); test: Human pregnane X receptor (PXR) activation by small molecules, qHTS assay (AID 1346985); note: nearly all actives have a fitted effect of over 40% in size
Outline: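 DPX-2 cells (HepG2 co-transfected with a PXR response element and a CYP3A4-promoter luciferase construct) were seeded at 2,000 per well, rested 5 hr at 37C, then exposed to DMSO-dissolved compounds for 24 hr. Activation was read as luciferase luminescence.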

[11] = target: Cytochrome P450 2D6 (Homo sapiens) (UniProt P10635); test: Cytochrome P450 Family 2 Subfamily D Member 6 (CYP2D6) small molecule antagonists: luciferase reporter qHTS assay (AID 1671196); note: series mostly up to about 120 µM; nearly all actives have a fitted effect of over 50% in size
Outline: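 Luminogenic proluciferin substrate, CYP2D6 enzyme; 10 min RT preincubation with compound, NADPH regeneration system added, 1 h RT. Stop/detection reagent, 20 min RT, luminescence read (RLU). Signal proportional to CYP activity.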

[12] = target: Cytochrome P450 2C19 (Homo sapiens) (UniProt P33261); test: Cytochrome P450 Family 2 Subfamily C Member 19 (CYP2C19) small molecule antagonists: luciferase reporter qHTS assay (AID 1671197); note: series mostly up to about 120 µM; nearly all actives have a fitted effect of over 65% in size
Outline: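 Luminescent readout of CYP2C19 activity: luciferin product detected 20 min after adding detection reagent. Before that, compound and enzyme-substrate mix preincubated 10 min at room temperature; NADPH-regenerating system started a 1 h, 37C reaction. Ketoconazole as positive control.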

[13] = target: Cytochrome P450 1A2 (Homo sapiens) (UniProt P05177); test: Cytochrome P450 Family 1 Subfamily A Member 2 (CYP1A2) small molecule antagonists: luciferase reporter qHTS assay (AID 1671199); note: nearly all actives have a fitted effect of over 50% in size; note: potency is the fitted concentration of half-maximal effect
Outline: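 Luminescence readout (relative luminescence units) after luciferin detection reagent, 20 min RT. Preceded by 1 h room-temperature CYP1A2 reaction with NADPH regeneration solution following 10 min compound preincubation with enzyme and proluciferin substrate. Furafylline positive control.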

[14] = target: Voltage-gated inwardly rectifying potassium channel KCNH2 (Homo sapiens) (UniProt Q12809); test: Human Ether-a-go-go-Related Gene (hERG) channel small molecule antagonists: fluorescence cell-based qHTS assay (AID 1671200)
Outline: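 Cell line hERG-U2OS; dye FluxOR II, 1 h RT dark; Tl+ stimulus; ex 480/em 540 nm, read each second for 2 min.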

[15] = target: Thyrotropin-releasing hormone receptor (Homo sapiens) (UniProt P34981); test: qHTS assay to identify small molecule agonists of the thyrotropin-releasing hormone receptor (TRHR) signaling pathway (AID 1346891; calls by dose curve;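 note: HEK293 cells expressing TRHR with calcium dye readout; series mostly up to about 58 µM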)
Outline: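 Overnight-plated (18 h, 37 °C, 5% CO2) TRHR-Hek293 cells; 2 h calcium dye at 37 °C; compound in DMSO; 3-min kinetic fluorescence read.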

[16] = target: Cytochrome P450 2C9 (Homo sapiens) (UniProt P11712); test: Cytochrome P450 Family 2 Subfamily C Member 9 (CYP2C9) small molecule antagonists: luciferase reporter qHTS assay (AID 1671198)
Outline: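 P450-Glo proluciferin substrate with CYP2C9 enzyme; 10 min RT preincubation, then NADPH regeneration 1 h at 37C; luciferin detection reagent 20 min RT, luminescence in relative luminescence units.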

[17] = target: Cytochrome P450 3A4 (Homo sapiens) (UniProt P08684); test: Cytochrome P450 Family 3 Subfamily A Member 4 (CYP3A4) small molecule antagonists: luciferase reporter qHTS assay (AID 1671201)
Outline: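 Room-temperature assay throughout: 10 min compound–enzyme/substrate preincubation, 1 h reaction after NADPH regeneration solution, 20 min detection. Luciferin formed from proluciferin substrate is quantified by luminescence.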

[18] = target: Thyrotropin-releasing hormone receptor (Homo sapiens) (UniProt P34981); test: qHTS assay to identify small molecule antagonists of the thyrotropin-releasing hormone receptor (TRHR) signaling pathway (AID 1346877; active = well fitted inhibition curve with a large enough effect in the repeat runs, not every such curve was filed as active; note: series mostly up to about 51 µM)
Outline: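 HEK293/TRHR cells, 18 h, 37 °C; Ca2+ dye 2 h; cpd 5 min RT; TRH 1 nM final; fluorescence read 3 min, 1 s intervals; 15 concs, triplicate.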

[19] = qHTS assay to identify small molecule agonists of the TGF-beta/Smad signaling pathway (AID 1346859; active = well fitted activation curve with a large enough effect in the signal ratio in the repeat runs, not every such curve was filed as active; the % refers to the signal ratio; note: series mostly up to about 77 µM)
Outline: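 Beta-lactamase reporter activity downstream of Smad binding elements was measured in stably transfected HEK 293T cells; compounds were incubated for 5 hr, substrate for 2 hr at room temperature.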

Voltage-gated inwardly rectifying potassium channel KCNH2 (Homo sapiens), sequence (Q12809 whole entry, looked up): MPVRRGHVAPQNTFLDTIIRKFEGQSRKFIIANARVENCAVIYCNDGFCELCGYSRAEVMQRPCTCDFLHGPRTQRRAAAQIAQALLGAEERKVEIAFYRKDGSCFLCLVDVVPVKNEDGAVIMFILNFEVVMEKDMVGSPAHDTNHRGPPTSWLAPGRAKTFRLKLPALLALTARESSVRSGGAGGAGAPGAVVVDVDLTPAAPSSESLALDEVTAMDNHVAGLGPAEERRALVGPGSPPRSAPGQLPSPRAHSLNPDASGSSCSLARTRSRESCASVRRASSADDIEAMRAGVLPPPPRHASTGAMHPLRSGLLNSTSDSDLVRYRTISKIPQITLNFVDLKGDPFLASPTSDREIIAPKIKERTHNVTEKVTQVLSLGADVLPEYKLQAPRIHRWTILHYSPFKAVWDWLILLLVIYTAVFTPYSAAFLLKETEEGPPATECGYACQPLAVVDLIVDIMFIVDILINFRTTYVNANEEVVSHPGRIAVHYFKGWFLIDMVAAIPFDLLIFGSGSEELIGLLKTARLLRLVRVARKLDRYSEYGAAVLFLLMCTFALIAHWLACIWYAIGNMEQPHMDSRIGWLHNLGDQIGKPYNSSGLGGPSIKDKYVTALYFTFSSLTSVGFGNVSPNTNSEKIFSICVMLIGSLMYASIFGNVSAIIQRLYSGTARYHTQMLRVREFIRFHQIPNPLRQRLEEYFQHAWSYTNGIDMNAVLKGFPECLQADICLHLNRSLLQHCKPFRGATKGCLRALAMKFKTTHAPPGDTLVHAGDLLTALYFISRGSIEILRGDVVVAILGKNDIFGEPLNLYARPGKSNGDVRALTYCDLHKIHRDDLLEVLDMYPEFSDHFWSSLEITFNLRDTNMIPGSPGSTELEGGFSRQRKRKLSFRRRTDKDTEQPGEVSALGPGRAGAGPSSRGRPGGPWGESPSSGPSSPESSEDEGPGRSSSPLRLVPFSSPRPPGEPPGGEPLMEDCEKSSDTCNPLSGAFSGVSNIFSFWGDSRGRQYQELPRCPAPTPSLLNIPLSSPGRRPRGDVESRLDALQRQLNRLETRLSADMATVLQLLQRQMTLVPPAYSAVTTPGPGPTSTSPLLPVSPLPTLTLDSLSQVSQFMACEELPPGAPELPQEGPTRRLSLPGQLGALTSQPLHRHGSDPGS
Nuclear receptor subfamily 1 group I member 2 (Homo sapiens), sequence (O75469 whole entry, looked up): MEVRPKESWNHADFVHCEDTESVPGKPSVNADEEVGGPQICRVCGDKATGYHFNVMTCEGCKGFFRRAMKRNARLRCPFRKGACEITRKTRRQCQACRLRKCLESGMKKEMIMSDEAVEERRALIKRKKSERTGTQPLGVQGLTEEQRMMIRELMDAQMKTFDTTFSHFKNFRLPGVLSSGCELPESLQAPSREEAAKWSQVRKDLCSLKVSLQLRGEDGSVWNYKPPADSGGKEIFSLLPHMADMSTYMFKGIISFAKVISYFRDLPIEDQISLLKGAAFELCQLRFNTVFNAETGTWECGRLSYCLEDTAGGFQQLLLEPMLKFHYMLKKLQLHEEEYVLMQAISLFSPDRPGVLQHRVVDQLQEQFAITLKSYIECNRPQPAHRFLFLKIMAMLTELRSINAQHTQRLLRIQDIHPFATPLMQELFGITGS
Cytochrome P450 2C19 (Homo sapiens), sequence (P33261 whole entry, looked up): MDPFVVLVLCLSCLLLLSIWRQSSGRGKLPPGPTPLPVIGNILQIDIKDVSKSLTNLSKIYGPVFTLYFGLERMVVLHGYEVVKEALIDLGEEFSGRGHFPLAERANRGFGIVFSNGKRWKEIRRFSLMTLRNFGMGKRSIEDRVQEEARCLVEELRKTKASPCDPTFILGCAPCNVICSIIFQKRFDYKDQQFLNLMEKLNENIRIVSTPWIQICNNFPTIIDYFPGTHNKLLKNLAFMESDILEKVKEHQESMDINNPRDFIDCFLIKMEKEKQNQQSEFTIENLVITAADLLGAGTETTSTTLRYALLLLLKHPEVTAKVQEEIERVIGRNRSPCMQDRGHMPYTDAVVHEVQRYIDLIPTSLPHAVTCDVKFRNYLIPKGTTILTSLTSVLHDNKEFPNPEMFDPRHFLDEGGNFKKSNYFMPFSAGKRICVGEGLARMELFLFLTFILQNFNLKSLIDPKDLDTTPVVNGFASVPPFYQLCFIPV
Cytochrome P450 2D6 (Homo sapiens), sequence (P10635 whole entry, looked up): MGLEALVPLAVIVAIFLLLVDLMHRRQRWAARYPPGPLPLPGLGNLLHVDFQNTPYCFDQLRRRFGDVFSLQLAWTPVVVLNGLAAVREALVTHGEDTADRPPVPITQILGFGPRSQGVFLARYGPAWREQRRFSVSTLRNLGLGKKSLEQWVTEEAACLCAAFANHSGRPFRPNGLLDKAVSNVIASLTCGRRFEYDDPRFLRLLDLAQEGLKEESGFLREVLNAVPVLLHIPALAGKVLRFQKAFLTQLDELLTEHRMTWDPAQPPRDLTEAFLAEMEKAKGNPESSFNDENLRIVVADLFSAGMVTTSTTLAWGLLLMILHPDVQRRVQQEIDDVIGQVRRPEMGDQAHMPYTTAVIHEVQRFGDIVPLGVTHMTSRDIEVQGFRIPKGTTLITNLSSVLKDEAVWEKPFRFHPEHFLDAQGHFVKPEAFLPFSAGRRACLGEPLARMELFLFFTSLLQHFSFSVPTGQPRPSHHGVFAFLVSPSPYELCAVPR
Thyrotropin-releasing hormone receptor (Homo sapiens), sequence (P34981 whole entry, looked up): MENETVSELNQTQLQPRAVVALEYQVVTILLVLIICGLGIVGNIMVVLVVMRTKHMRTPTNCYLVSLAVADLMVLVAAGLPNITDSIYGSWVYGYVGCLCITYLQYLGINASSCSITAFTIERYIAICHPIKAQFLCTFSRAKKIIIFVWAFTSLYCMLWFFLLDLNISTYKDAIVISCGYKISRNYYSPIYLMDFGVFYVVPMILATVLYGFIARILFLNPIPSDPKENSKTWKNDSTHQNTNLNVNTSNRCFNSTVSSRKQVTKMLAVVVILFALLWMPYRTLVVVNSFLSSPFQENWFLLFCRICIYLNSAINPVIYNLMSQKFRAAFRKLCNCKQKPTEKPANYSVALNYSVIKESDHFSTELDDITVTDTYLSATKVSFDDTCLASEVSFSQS
Cytochrome P450 3A4 (Homo sapiens), sequence (P08684 whole entry, looked up): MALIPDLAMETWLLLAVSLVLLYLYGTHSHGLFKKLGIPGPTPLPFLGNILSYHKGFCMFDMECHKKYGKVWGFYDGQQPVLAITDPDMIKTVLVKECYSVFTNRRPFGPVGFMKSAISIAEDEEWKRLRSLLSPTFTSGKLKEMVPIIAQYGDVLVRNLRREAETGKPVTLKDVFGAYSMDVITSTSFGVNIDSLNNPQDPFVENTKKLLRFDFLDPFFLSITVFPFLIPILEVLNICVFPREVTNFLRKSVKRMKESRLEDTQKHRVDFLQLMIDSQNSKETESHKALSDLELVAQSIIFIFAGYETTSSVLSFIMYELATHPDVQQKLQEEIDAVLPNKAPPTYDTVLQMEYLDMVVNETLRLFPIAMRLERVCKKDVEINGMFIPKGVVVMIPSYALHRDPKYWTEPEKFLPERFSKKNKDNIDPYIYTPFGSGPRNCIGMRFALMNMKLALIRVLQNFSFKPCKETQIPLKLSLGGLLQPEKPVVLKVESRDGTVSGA
Cytochrome P450 2C9 (Homo sapiens), sequence (P11712 whole entry, looked up): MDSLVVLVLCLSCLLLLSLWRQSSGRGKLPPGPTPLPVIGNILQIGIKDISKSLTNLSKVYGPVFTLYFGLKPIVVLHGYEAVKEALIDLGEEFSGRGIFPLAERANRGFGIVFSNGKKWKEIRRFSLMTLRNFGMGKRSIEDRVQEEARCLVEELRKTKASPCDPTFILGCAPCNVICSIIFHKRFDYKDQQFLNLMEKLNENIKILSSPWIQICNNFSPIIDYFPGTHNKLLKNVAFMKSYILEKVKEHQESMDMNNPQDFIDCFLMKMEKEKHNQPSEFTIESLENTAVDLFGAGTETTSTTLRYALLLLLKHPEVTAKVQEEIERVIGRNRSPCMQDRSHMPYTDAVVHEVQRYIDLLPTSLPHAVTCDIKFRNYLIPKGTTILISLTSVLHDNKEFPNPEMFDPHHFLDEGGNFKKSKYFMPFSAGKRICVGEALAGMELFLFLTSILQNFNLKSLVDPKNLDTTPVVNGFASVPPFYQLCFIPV
Cytochrome P450 1A2 (Homo sapiens), sequence (P05177 whole entry, looked up): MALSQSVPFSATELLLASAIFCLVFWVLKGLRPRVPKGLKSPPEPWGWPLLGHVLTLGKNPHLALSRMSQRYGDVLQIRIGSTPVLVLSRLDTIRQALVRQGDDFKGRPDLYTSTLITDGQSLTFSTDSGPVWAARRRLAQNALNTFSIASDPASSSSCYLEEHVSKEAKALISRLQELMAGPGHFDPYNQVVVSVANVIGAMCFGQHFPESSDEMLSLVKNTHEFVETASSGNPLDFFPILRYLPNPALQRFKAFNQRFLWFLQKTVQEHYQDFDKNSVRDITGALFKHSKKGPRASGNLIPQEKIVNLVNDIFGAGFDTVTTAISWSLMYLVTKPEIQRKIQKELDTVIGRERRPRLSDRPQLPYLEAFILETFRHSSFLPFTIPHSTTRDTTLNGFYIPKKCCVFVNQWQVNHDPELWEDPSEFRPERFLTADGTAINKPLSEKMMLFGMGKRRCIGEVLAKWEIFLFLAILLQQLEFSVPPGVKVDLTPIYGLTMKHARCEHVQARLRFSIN

SMILES | outcome [1] | outcome [2] | outcome [3] | outcome [4] | Potency [5] | outcome [6] | outcome [7] | Potency [8] | Potency [9] | Potency [10] | Potency [11] | Potency [12] | Potency [13] | Potency [14] | outcome [15] | Potency [16] | Potency [17] | outcome [18] | outcome [19]
CC(C)OC(=O)OCOP(=O)(CO[C@H](C)Cn1cnc2c(N)ncnc21)OCOC(=O)OC(C)C | inactive | inactive | inactive | inactive | inactive | inactive | inactive | inactive | inactive | inactive | inactive | inactive | inactive | inactive | – | – | – | – | –
O=C(NCN1CCOCC1)c1cnccn1 | inactive | inactive | inactive | – | inactive | inactive | inactive | inactive | inactive | inactive | inactive | inactive | inactive | inactive | inactive | inactive | inactive | – | –
O=C1OCCO1 | inactive | inactive | inactive | inactive | inactive | inactive | inactive | inactive | – | – | inactive | – | 42.2 µM (active) | – | – | inactive | inactive | inactive | –
O=C1NC(c2ccccc2)(c2ccccc2)C(=O)N1COP(=O)(O)O | inactive | inactive | inactive | inactive | inactive | inactive | – | inactive | – | – | inactive | inactive | – | – | inactive | inactive | inactive | – | –
CC/C=C\CCOC(=O)c1ccccc1O | inactive | inactive | inactive | inactive | inactive | inactive | inactive | – | – | – | inactive | – | 31.7 µM (active) | – | inactive | – | inactive | inactive | –
CC(N)CCCC(C)(C)O (centres undefined) | inactive | – | inactive | inactive | inactive | inactive | inactive | – | – | – | – | inactive | inactive | inactive | – | inactive | – | – | inactive
Cn1nnc2c(C(N)=O)ncn2c1=O | inactive | inactive | inactive | – | inactive | inactive | inactive | inactive | inactive | inactive | inactive | inactive | inactive | inactive | inactive | inactive | inactive | inactive | –
CC1(C)Oc2ccc(C#N)cc2[C@@H](N2CCCC2=O)[C@@H]1O | inactive | inactive | inactive | inactive | inactive | inactive | inactive | inactive | inactive | inactive | inactive | inactive | – | – | – | – | inactive | – | –
CCc1occc(=O)c1O | inactive | inactive | inactive | inactive | inactive | inactive | inactive | inactive | – | – | inactive | inactive | – | inactive | – | inactive | inactive | – | –
OCC1CCC(CO)CC1 (centres undefined) | inactive | inactive | inactive | inactive | inactive | inactive | inactive | inactive | – | – | – | inactive | inactive | inactive | – | inactive | inactive | – | –
